Test results from the supplement of paper PMC10849652.
The full data set covers some 7,900 targets. This sample favours those with a hit. About 0.6% of all pairs of compound and target were hits.

Tests used:
Assay in all cases: log2 fold change, soluble protein after heating vs DMSO (PISA); higher = thermal stabilisation; K562 cells, 10 uM, 30 min; active = over 0.2 and 3.5 SD of the protein, either way, in both replicates (recomputed)
saracatinib = compound: CN1CCN(CCOc2cc(OC3CCOCC3)c3c(Nc4c(Cl)ccc5c4OCO5)ncnc3c2)CC1 [saracatinib]
Outline: (§1)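 K562 cells at 2×10^6 cells/mL were treated with 10 μM compound for 30 min. Aliquots were heated for 3 min across 48°C-58°C, pooled, and extracted in PBS with 0.5% NP-40 at 4°C; soluble protein was the supernatant after 21,000xg for 90 min. Soluble protein was quantified by TMTpro 16plex LC-MS/MS with channel sums equalised, and reported as log2 fold change in thermal stability against DMSO controls, with values from duplicates.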

sotrastaurin = compound: CN1CCN(c2nc(C3=C(c4c[nH]c5ccccc45)C(=O)NC3=O)c3ccccc3n2)CC1 [sotrastaurin]
Outline: as §1

alvocidib = compound: CN1CC[C@H](c2c(O)cc(O)c3c(=O)cc(-c4ccccc4Cl)oc23)[C@H](O)C1 [alvocidib]
Outline: as §1

Tubastatin A = compound: CN1CCc2c(c3ccccc3n2Cc2ccc(C(=O)NO)cc2)C1 [Tubastatin A]
Outline: as §1

[1] = compound: CNC(=O)C1=CC=CC=C1NC2=NC(=NC=C2Cl)NC3=C(C=C(C=C3)N4CCOCC4)OC
Outline: as §1

defactinib = compound: CNC(=O)c1ccc(Nc2ncc(C(F)(F)F)c(NCc3nccnc3N(C)S(C)(=O)=O)n2)cc1 [defactinib]
Outline: as §1

rucaparib = compound: CNCc1ccc(-c2[nH]c3cc(F)cc4c3c2CCNC4=O)cc1 [rucaparib]
Outline: as §1

[2] = compound: CNc1nc(-c2ccc3c(N)n[nH]c3c2)cc(N2C[C@@H](C(=O)NC3CCCCC3)CC[C@H]2C)n1
Outline: as §1

encorafenib = compound: COC(=O)N[C@@H](C)CNc1nccc(-c2cn(C(C)C)nc2-c2cc(Cl)cc(NS(C)(=O)=O)c2F)n1 [encorafenib]
Outline: as §1

[3] = compound: COC(=O)[C@H](CCSC)NC(=O)C1=C(C=C(C=C1)NC[C@H](CS)N)C2=CC=CC=C2
Outline: as §1

[4] = compound: COC1=CC=C(C=C1)CN2C=CC3=C2C=C(C=C3)C(=O)NO
Outline: as §1

filanesib = compound: CON(C)C(=O)N1N=C(c2cc(F)ccc2F)S[C@@]1(CCCN)c1ccccc1 [filanesib]
Outline: as §1

zotarolimus = compound: CO[C@H]1C[C@@H]2CC[C@@H](C)[C@@](O)(O2)C(=O)C(=O)N2CCCC[C@H]2C(=O)O[C@H]([C@H](C)C[C@@H]2CC[C@H](n3cnnn3)[C@H](OC)C2)CC(=O)[C@H](C)/C=C(\C)[C@@H](O)[C@@H](OC)C(=O)[C@H](C)C[C@H](C)/C=C/C=C/C=C/1C [zotarolimus]
Outline: as §1

idasanutlin = compound: COc1cc(C(=O)O)ccc1NC(=O)[C@@H]1N[C@@H](CC(C)(C)C)[C@](C#N)(c2ccc(Cl)cc2F)[C@H]1c1cccc(Cl)c1F [idasanutlin]
Outline: as §1

alisertib = compound: COc1cc(Nc2ncc3c(n2)-c2ccc(Cl)cc2C(c2c(F)cccc2OC)=NC3)ccc1C(=O)O [alisertib]
Outline: as §1

[5] = compound: COc1cc2nc(-c3cc(F)ccc3O)nc(N[C@@H]3CNC[C@H]3C(C)(C)O)c2cc1OC
Outline: as §1

gefitinib = compound: COc1cc2ncnc(Nc3ccc(F)c(Cl)c3)c2cc1OCCCN1CCOCC1 [gefitinib]
Outline: as §1

[6] = compound: COc1cccc2cc(-c3nc([C@H]4CC[C@H](C(=O)O)CC4)n4ncnc(N)c34)[nH]c12
Outline: as §1

lapatinib = compound: CS(=O)(=O)CCNCc1ccc(-c2ccc3ncnc(Nc4ccc(OCc5cccc(F)c5)c(Cl)c4)c3c2)o1 [lapatinib]
Outline: as §1

pictilisib = compound: CS(=O)(=O)N1CCN(Cc2cc3nc(-c4cccc5[nH]ncc45)nc(N4CCOCC4)c3s2)CC1 [pictilisib]
Outline: as §1

Measured: log2 fold change

HMGB3 (UniProt O15347)
UniProt O15347, sequence (O15347 whole entry, looked up): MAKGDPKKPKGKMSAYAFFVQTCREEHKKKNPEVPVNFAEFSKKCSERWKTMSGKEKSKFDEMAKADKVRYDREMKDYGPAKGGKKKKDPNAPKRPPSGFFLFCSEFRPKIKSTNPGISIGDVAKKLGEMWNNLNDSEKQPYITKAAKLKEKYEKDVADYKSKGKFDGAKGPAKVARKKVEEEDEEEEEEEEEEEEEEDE
inactive: saracatinib 0.05 | sotrastaurin 0.031 | alvocidib -0.022 | Tubastatin A 0 | [1] -0.076 | defactinib 0.089 | rucaparib 0.008 | [2] -0.073 | encorafenib -0.063 | [3] 0.021 | [4] 0.037 | filanesib -0.001 | zotarolimus 0.012 | idasanutlin 0.045 | alisertib -0.064 | [5] -0.031 | gefitinib -0.033 | [6] 0 | lapatinib 0.062 | pictilisib -0.044

HSPA8 (UniProt P11142)
UniProt P11142, sequence (P11142 whole entry, looked up): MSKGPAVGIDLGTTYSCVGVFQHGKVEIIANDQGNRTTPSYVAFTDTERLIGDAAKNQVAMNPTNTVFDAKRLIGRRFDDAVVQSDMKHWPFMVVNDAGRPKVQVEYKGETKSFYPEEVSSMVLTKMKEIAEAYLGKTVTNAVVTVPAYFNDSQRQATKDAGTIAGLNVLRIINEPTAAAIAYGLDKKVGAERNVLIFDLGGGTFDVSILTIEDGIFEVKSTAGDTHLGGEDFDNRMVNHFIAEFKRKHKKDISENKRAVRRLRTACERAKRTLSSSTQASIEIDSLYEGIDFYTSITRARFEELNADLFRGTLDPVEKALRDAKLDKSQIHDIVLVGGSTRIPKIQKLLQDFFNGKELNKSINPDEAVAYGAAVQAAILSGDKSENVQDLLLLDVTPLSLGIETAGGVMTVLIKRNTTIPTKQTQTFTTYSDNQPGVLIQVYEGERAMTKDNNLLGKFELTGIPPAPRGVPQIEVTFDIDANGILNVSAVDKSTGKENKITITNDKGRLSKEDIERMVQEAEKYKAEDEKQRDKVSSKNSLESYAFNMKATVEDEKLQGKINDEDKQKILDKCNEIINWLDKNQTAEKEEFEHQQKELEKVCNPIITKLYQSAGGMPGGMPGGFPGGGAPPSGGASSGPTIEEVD
inactive: saracatinib 0.067 | sotrastaurin 0.007 | alvocidib 0.01 | Tubastatin A -0.019 | [1] 0.139 | defactinib 0.006 | rucaparib -0.029 | [2] -0.002 | encorafenib -0.009 | [3] 0.042 | [4] -0.008 | filanesib -0.035 | zotarolimus 0.005 | idasanutlin 0.018 | alisertib -0.036 | [5] -0.004 | gefitinib 0.018 | [6] -0.012 | lapatinib -0.018 | pictilisib -0.039

GTF3C5 isoform 3 (UniProt Q9Y5Q8)
UniProt Q9Y5Q8, sequence (Q9Y5Q8 whole entry, looked up): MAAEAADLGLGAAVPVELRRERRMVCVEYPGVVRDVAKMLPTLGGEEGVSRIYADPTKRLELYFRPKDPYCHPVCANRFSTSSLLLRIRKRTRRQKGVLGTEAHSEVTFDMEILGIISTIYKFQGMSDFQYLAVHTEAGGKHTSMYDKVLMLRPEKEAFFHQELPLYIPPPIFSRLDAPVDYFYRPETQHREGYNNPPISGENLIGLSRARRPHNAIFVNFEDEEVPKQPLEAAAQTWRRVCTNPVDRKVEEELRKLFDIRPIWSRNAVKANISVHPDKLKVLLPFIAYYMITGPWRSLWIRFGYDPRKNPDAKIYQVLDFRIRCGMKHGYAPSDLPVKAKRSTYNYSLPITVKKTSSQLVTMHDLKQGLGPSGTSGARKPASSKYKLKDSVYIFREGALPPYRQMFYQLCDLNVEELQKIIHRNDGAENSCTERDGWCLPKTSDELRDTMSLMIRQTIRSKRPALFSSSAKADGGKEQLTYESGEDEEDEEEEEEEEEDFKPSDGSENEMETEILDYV
inactive: saracatinib 0.024 | sotrastaurin -0.148 | alvocidib 0.036 | Tubastatin A 0.068 | [1] -0.02 | defactinib -0.069 | rucaparib -0.173 | [2] 0.056 | encorafenib 0.085 | [3] -0.021 | [4] -0.115 | filanesib -0.039 | zotarolimus 0.116 | idasanutlin -0.068 | alisertib 0.064 | [5] 0.024 | gefitinib -0.003 | [6] -0.034 | lapatinib 0.13 | pictilisib -0.148

GCDH (UniProt Q92947)
inactive: saracatinib 0.035 | sotrastaurin 0.07 | alvocidib 0 | Tubastatin A 0.004 | [1] -0.054 | defactinib -0.012 | rucaparib 0.045 | [2] 0.009 | encorafenib -0.047 | [3] 0.008 | [4] 0.02 | filanesib -0.081 | zotarolimus 0.027 | idasanutlin -0.066 | alisertib -0.066 | [5] -0.011 | gefitinib 0.042 | [6] 0.016 | lapatinib -0.004 | pictilisib -0.02

GTF3A (UniProt Q92664)
UniProt Q92664, sequence (Q92664 whole entry, looked up): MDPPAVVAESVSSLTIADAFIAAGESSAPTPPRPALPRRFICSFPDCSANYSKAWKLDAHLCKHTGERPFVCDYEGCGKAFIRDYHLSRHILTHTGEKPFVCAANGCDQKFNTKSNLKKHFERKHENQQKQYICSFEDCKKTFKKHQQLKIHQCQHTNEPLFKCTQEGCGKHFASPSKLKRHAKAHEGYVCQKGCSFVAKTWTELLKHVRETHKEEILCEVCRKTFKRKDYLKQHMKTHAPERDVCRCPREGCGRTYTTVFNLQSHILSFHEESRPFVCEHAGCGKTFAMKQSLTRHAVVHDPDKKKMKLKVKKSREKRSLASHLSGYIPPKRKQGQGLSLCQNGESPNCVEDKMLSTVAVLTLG
inactive: saracatinib 0.019 | sotrastaurin -0.008 | alvocidib -0.113 | Tubastatin A -0.072 | [1] -0.03 | defactinib -0.18 | rucaparib 0.206 | [2] -0.005 | encorafenib -0.138 | [3] 0 | [4] 0.092 | filanesib -0.138 | zotarolimus 0.067 | idasanutlin -0.018 | alisertib 0.014 | [5] -0.225 | gefitinib -0.139 | [6] -0.006 | lapatinib 0.099 | pictilisib -0.042

FARS2 (UniProt O95363)
inactive: saracatinib -0.026 | sotrastaurin -0.003 | alvocidib -0.158 | Tubastatin A -0.045 | [1] 0.075 | defactinib -0.023 | rucaparib -0.026 | [2] 0.074 | encorafenib 0.026 | [3] -0.054 | [4] -0.171 | filanesib -0.122 | zotarolimus -0.049 | idasanutlin -0.076 | alisertib 0.137 | [5] 0.033 | gefitinib -0.114 | [6] 0.113 | lapatinib -0.061 | pictilisib 0.071

GUK1 isoform 2 (UniProt Q16774)
inactive: saracatinib 0.001 | sotrastaurin -0.223 | alvocidib -0.092 | Tubastatin A 0.064 | [1] 0.027 | defactinib -0.162 | rucaparib 0.175 | [2] 0.026 | encorafenib -0.079 | [3] 0 | [4] 0.215 | filanesib -0.005 | zotarolimus 0.022 | idasanutlin -0.04 | alisertib -0.048 | [5] 0.155 | gefitinib -0.05 | [6] -0.019 | lapatinib -0.001 | pictilisib 0.017

IFI30 (UniProt P13284)
inactive: saracatinib 0.224 | sotrastaurin 0.063 | alvocidib -0.003 | Tubastatin A -0.028 | [1] -0.02 | defactinib -0.048 | rucaparib 0.006 | [2] 0.144 | encorafenib 0.009 | [3] 0.042 | [4] 0.04 | filanesib 0.061 | zotarolimus 0.06 | idasanutlin 0.027 | alisertib -0.11 | [5] -0.133 | gefitinib -0.035 | [6] 0.01 | lapatinib 0.147 | pictilisib -0.02

GBA2 (UniProt Q9HCG7)
UniProt Q9HCG7, sequence (Q9HCG7 whole entry, looked up): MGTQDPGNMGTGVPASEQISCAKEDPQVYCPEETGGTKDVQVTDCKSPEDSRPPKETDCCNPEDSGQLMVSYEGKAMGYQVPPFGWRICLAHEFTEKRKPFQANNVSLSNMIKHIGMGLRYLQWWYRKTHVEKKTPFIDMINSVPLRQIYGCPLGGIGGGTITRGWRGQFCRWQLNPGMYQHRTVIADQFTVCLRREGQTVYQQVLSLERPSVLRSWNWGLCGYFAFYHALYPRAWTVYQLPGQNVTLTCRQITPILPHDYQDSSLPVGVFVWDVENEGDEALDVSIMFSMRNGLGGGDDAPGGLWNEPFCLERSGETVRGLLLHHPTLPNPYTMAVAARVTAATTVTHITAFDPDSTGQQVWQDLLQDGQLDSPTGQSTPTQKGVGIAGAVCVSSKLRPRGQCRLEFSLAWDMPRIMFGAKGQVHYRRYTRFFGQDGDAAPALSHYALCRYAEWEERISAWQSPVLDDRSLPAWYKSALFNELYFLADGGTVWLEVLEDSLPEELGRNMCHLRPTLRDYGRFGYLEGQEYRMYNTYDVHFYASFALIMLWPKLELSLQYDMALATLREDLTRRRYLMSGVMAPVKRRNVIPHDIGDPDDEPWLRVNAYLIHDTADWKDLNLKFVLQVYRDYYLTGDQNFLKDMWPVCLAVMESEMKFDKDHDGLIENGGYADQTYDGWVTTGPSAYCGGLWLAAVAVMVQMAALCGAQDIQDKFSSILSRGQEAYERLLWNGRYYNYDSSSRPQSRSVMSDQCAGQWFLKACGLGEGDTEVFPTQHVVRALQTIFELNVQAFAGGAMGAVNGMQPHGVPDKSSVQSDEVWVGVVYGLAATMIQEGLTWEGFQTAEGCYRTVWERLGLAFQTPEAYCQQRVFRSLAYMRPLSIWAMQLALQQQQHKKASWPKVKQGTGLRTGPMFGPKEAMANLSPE
inactive: saracatinib -0.046 | sotrastaurin -0.026 | alvocidib -0.063 | Tubastatin A -0.03 | [1] -0.012 | defactinib -0.07 | rucaparib -0.266 | [2] 0.11 | encorafenib 0.084 | [3] 0.071 | [4] -0.064 | filanesib 0.117 | zotarolimus 0.087 | idasanutlin -0.042 | alisertib 0.067 | [5] 0.049 | gefitinib 0.084 | [6] -0.062 | lapatinib 0.011

GGA2 (UniProt Q9UJY4)
inactive: saracatinib -0.054 | sotrastaurin 0.053 | alvocidib -0.034 | Tubastatin A -0.088 | [1] -0.025 | defactinib 0.025 | rucaparib -0.064 | [2] -0.054 | encorafenib 0.068 | [3] 0.122 | [4] 0.012 | filanesib -0.09 | zotarolimus 0.069 | idasanutlin -0.017 | alisertib -0.067 | [5] 0.181 | gefitinib -0.004 | [6] 0.112 | lapatinib -0.027

IFITM3 (UniProt Q01628)
UniProt Q01628, sequence (Q01628 whole entry, looked up): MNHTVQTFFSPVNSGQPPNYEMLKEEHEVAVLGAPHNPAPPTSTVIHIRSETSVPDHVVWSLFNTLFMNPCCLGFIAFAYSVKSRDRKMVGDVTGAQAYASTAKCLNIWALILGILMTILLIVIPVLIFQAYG
inactive: saracatinib -0.022 | sotrastaurin 0.035 | alvocidib -0.011 | Tubastatin A 0.241 | [1] 0.044 | defactinib -0.165 | rucaparib 0.093 | [2] 0.03 | encorafenib 0.1 | [3] 0.008 | [4] 0.055 | filanesib 0.008 | zotarolimus 0.007 | idasanutlin 0.07 | alisertib -0.121 | [5] -0.017 | gefitinib 0.09 | [6] 0.089 | lapatinib 0.004

IGF2BP2 (UniProt Q9Y6M1)
UniProt Q9Y6M1, sequence (Q9Y6M1 whole entry, looked up): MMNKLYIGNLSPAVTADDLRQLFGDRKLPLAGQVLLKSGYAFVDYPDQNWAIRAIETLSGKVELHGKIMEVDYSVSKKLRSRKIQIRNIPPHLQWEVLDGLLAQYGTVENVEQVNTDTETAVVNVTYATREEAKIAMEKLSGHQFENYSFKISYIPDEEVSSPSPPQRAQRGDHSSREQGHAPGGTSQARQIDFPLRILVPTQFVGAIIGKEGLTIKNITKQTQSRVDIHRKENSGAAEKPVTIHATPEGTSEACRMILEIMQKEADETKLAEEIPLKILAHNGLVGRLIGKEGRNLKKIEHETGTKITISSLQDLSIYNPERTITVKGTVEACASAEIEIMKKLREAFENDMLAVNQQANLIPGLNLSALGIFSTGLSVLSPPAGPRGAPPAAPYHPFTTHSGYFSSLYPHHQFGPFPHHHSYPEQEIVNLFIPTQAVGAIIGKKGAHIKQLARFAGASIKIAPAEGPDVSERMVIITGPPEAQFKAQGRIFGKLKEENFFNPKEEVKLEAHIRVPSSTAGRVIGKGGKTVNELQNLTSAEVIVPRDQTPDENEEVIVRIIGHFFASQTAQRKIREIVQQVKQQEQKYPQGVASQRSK
inactive: saracatinib -0.122 | sotrastaurin -0.035 | alvocidib 0.209 | Tubastatin A 0.168 | [1] 0.044 | defactinib 0.147 | rucaparib 0.446 | [2] 0.145 | encorafenib 0.106 | [3] -0.066 | [4] -0.111 | filanesib 0.301 | zotarolimus 0.104 | idasanutlin 0.136 | alisertib -0.103 | [5] -0.105 | gefitinib 0.007 | [6] -0.113 | lapatinib 0.046 | pictilisib -0.043

HMGCR isoform 3 (UniProt P04035)
UniProt P04035, sequence (P04035 whole entry, looked up): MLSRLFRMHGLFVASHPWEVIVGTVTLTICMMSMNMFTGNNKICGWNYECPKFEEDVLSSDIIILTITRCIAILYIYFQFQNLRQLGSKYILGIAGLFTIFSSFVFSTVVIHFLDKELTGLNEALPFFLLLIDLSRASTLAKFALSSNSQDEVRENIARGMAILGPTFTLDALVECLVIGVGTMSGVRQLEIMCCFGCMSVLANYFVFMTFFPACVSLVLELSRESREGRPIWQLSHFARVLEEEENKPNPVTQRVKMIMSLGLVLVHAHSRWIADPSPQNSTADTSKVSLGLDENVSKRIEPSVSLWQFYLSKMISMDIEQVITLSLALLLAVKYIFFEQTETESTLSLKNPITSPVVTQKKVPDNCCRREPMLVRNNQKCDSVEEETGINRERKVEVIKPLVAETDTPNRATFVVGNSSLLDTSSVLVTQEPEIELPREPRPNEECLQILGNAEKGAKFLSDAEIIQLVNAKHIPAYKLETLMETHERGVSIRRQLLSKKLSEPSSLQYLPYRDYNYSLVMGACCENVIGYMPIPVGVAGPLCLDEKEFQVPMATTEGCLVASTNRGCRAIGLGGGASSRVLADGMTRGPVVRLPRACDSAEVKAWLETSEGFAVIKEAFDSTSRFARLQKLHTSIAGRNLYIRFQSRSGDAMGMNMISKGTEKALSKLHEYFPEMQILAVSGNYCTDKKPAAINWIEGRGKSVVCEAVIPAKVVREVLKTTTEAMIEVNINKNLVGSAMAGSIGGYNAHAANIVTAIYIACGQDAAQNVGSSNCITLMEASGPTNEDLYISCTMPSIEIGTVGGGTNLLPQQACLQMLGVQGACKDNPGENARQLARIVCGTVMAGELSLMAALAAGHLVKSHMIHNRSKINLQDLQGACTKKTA
active: Tubastatin A 0.33
inactive: saracatinib 0.002 | sotrastaurin -0.287 | alvocidib -0.021 | [1] -0.133 | defactinib -0.004 | rucaparib -0.208 | [2] -0.024 | encorafenib 0.094 | [3] 0.146 | [4] -0.097 | filanesib -0.027 | zotarolimus 0 | idasanutlin 0.188 | alisertib -0.146 | [5] 0.166 | gefitinib 0.01 | [6] -0.045 | lapatinib -0.066 | pictilisib -0.13

HSPA8 (UniProt E9PK54)
inactive: saracatinib -0.058 | sotrastaurin -0.054 | alvocidib 0.332 | Tubastatin A -0.003 | [1] 0.072 | defactinib -0.012 | rucaparib -0.287 | [2] -0.033 | encorafenib 0.051 | [3] 0.048 | [4] 0.011 | filanesib 0.033 | zotarolimus -0.015 | idasanutlin -0.037 | alisertib -0.186 | [5] -0.208 | gefitinib -0.077 | [6] -0.002 | lapatinib 0.17 | pictilisib -0.071

HPCAL1 (UniProt P37235)
inactive: saracatinib 0.011 | sotrastaurin 0.017 | alvocidib -0.004 | Tubastatin A -0.085 | [1] 0.048 | defactinib -0.008 | rucaparib 0.013 | [2] -0.107 | encorafenib -0.014 | [3] -0.025 | [4] -0.085 | filanesib -0.128 | zotarolimus -0.017 | idasanutlin -0.062 | alisertib 0.002 | [5] -0.012 | gefitinib -0.021 | [6] 0.06 | lapatinib -0.027 | pictilisib 0.013

FOXK1 (UniProt P85037)
UniProt P85037, sequence (P85037 whole entry, looked up): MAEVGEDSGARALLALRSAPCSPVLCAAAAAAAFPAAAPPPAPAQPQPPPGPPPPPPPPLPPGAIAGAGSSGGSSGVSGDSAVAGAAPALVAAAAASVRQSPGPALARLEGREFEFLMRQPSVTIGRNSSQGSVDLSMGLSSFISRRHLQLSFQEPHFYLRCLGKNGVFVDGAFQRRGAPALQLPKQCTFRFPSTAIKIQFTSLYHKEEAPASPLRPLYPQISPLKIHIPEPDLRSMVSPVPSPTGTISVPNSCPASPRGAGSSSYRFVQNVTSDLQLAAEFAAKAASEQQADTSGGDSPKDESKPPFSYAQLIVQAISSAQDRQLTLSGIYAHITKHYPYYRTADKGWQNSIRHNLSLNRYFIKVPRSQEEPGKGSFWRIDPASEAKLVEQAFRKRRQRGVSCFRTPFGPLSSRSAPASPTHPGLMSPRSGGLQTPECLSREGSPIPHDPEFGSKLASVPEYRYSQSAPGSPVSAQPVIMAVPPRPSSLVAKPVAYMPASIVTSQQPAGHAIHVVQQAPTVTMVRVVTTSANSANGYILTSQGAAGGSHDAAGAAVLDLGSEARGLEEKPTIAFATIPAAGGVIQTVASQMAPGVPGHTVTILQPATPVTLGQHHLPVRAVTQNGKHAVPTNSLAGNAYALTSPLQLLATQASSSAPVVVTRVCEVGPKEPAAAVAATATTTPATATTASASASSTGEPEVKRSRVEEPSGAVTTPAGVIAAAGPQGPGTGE
inactive: saracatinib 0.214 | Tubastatin A -0.112 | [1] 0.2 | defactinib -0.941 | rucaparib -0.759 | [2] 0.615 | encorafenib 0.054 | [3] -0.111 | [4] -0.002 | filanesib 0.361 | idasanutlin -0.123 | alisertib -0.038 | [5] 0.526 | gefitinib 0.516 | [6] 0.774 | lapatinib 0.085 | pictilisib 0.584
active: sotrastaurin -1.37 | alvocidib -1.01 | zotarolimus 1
